# The entries come from a sample that favours hits as a whole.
# Sfp inh: Sfp phosphopantetheinyl transferase inhibition. AID 1490. 310,000 compounds, 3.5% hits. Biochemical Sfp PPTase activity, qHTS. Potency, µM, for inactives: largest response in the series, negative = inhibition, hits mostly inhibitors;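 note: the enzyme is Sfp with the accession as filed and its product quenches rhodamine fluorescence; 0% = enzyme reaction without inhibitor and -100% = no enzyme wells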
#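 With Hepes-Na pH 7.6 buffer containing 10 mM MgCl2, Sfp (15 nM) modified BHQ-2-YbbR (12.5 uM) using rhodamine-CoA (5 uM). Two reads 30 minutes apart at 525/598 nm yielded each well's rate.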
# VDR inh: inhibitors of human vitamin D receptor | P11473 | VDR-SRC2-3 peptide fluorescence polarization, 2 h | Potency, µM, without a hit: max response, negative = inhibition, actives largely listed as inhibitors | 400,000 compounds, 0.93% hits | AID 504847; note: % is set by controls: 0 for no effect and ±100 for the full control effect
# Target sequence (P11473 whole entry, looked up): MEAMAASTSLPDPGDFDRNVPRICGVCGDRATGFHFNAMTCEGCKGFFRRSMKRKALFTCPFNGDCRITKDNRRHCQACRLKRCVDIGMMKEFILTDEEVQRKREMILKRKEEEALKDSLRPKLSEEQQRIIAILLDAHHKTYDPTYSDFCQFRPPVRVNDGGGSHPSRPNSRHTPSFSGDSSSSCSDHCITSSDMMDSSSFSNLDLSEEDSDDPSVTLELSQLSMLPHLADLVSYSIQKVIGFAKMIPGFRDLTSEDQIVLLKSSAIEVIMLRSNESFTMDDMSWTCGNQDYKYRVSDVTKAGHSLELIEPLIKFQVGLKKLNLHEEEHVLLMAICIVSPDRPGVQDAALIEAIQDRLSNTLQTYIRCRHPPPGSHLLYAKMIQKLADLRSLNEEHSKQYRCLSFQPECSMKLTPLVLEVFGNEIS
#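 Compounds are added to VDR with labelled SRC2-3 coactivator peptide and held 2 h at room temperature. Inhibition of the VDR–peptide interaction is then read as a change in fluorescence polarization.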
# Glioma ERSR ind: inducers of ER stress response in human glioma cells; U87-MG GRP78 promoter luciferase reporter, 16 h; Potency, µM, inactives show at the highest dose activation, hits mostly activators; 420,000 compounds, 0.02% hits; AID 602332; note: series mostly up to about 76 µM; % of control where 0% means no effect; nearly all actives have a fitted effect of over 35% in size
#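 Stably transfected U87-MG human glioma cells carrying a GRP78-based luminescent sensor were seeded at 1000 cells/well, pin-dosed with compounds and incubated 16 h. Luciferase reagent was then added, and end-point luminescence was read after 10 min at room temperature.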
# G9a inh: inhibitors of human histone lysine methyltransferase G9a; Potency, µM (series often up to 102 µM), for the others: top-dose activity, negative = inhibition, hits mostly inhibitors; G9a H3K9 monomethylation, AlphaScreen, 2 h; Q96KQ7; 350,000 compounds, 8.8% hits; note: % is set by controls: 0 for no effect and ±100 for the full control effect; nearly all actives have a fitted effect of over 75% in size
# Target sequence (Q96KQ7 913-1193 limits assumed): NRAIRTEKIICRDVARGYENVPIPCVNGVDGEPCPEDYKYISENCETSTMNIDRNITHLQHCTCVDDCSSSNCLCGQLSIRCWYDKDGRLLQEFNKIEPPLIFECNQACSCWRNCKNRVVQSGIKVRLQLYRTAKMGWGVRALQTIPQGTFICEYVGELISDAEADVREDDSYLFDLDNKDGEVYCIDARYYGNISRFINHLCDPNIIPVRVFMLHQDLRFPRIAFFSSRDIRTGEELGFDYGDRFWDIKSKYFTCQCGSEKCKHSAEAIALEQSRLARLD
#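 Chemiluminescent proximity detection of H3K9 monomethylation, read after 10 min bead incubation in the dark. Reaction: 20 nM G9a, 500 nM biotin-H3K9 peptide, 20 uM SAM cofactor, 2 h, room temperature, following 15 min enzyme-compound preincubation.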
# ALOX12 inh: inhibitors of human 12S-lipoxygenase ALOX12 | P18054 | purified 12hLO, xylenol orange hydroperoxide absorbance | Potency, µM (top dose mostly 108 µM), without a hit: at the highest dose activity change, negative = inhibition, usual class: inhibitors | 580,000 compounds, 1.1% hits | AID 1671190; note: % is set by controls: 0 for no effect and ±100 for the full control effect
#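 Purified human 12hLO (150 nM final) in 25 mM Hepes, 0.01% Triton X-100, pH 7.0 was preincubated 15 min at room temperature with compound. Then 40 uM arachidonic acid was added, 30 min. Hydroperoxide was read by Fe-XO absorbance ratio 573/405 nm.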
# The depositor's hits bear a star; u = inconclusive; x = no result shown; ! = a repeat was not active; [ ] = remark or other dose. Calls come from the whole dose curve; as a rule, active = well fitted curve in the direction sought with a large enough effect; inconclusive = small, poorly fitted or top-dose-only effect, or another doubt; inactive = no such curve, though single readings can be large; an effect the other way counts as inactive or inconclusive. Potency is the fitted concentration of half-maximal effect.
SMILES,Sfp inh,VDR inh,Glioma ERSR ind,G9a inh,ALOX12 inh
Cc1nc2nc(SCC(=O)c3cccc([N+](=O)[O-])c3)[nH]c2cc1Br,3%,-7%,4%,u,-22%
N#CC1=C2SCCN2C(=O)C(C#N)C12CCCCC2 (configuration not stated),5%,1%,-5%,22µM*,0%
COc1ccc2oc(C(=O)OCC(=O)N3CCN(S(=O)(=O)c4ccccc4)CC3)c(C)c2c1,x,-12%,-2%,50µM*,-11%
Cc1ccc2c(c1)N/C(=C(\C=C(/Cl)[N+](=O)[O-])[N+](=O)[O-])N2,35µM*,x,x,22µM*,x
CCCCCCCCCCCCCCCC(=O)C1=C(O)C(CO)OC1=O (configuration not stated),-8%,14µM*,-6%,10µM*,5%[176 µM]
Cc1ccccc1[C@H]1C[C@@H](O)[C@@H](O)[C@@H]1NC(=O)c1nc2ccccc2s1,x,x,x,x,45µM*
CS(=O)(=O)c1ccccc1NC(=O)CNc1cc(Cl)ccc1N1CCOCC1,x,x,x,x,-8%
CCc1nnc(NC(=O)c2cc(-c3ccc(C)cc3)nc3ccccc23)s1,x,x,x,x,5%
COc1cc(NS(=O)(=O)c2ccc(NC(=O)c3cccs3)cc2)nc(OC)n1,6%,-6%,-6%,-14%,-42%
COc1cccc(/C=N/n2c(-c3n[nH]c4c3CCC4)n[nH]c2=S)c1OC,u,17%,-1%,2.5µM*,0%
COc1ccc(S[C@]2(C(=O)NCC(F)(F)F)CC(=O)N[C@@H]2c2ccc(OC)cc2)cc1,x,x,x,x,32µM*
CC(=O)C1=C(NC(=O)c2ccccc2F)C[C@@H]2[C@H]1C2(C)C,-5%,3%,-1%,56µM*,u
CCc1cc(=O)oc2c(CN3CCN(C)CC3)c(O)ccc12,3%,-19%,0%,-1%[2.33 µM],-21%
COc1cc(/C=C2/S/C(=N/S(=O)(=O)c3ccccc3)NC2=O)c([N+](=O)[O-])cc1OC,79µM*,-8%,-3%,-12%[12.7 µM],-23%
Cc1nnc2sc(-c3ccc(-c4ccc(Cl)c(C(F)(F)F)c4)o3)nn12,-6%,0%,1%,50µM*,u
COCCCn1c(=O)/c(=C\c2ccccc2OC(F)F)s/c1=C(/C#N)C(=O)NC(C)C,12%,-18%,-2%,12%[59 µM],u
Cc1cc(C2=NNC(=NC3CC3)SC2)c(C)n1-c1ccccc1,-28%,u,-13%,28µM*,-5%
Cc1ccc2nc(N3C(=O)C(O)=C(C(=O)c4ccc(C)o4)C3c3ccco3)sc2c1 (configuration not stated),x,u,-3%,u,0.56µM*
CC(=O)c1ccc(-n2nnnc2SCC(=O)NC2CCCCC2)cc1,u,-8%,-2%,35µM*,11%
COC(=O)Nc1ccc(CNC(=O)c2cccc(C)c2)cc1,x,x,x,x,-12%
COc1ccc(OC)c(Nc2nc(-c3cccs3)cs2)c1,-11%,-9%,4%,u,-18%
CC1=C/C(=C(\c2cc(C)c(O)c(Br)c2)c2ccccc2S(=O)(=O)O)C=C(Br)C1=O,45µM*,132%,-11%,14µM*,u
COc1ccccc1C(=O)Nc1ccc(S(=O)(=O)Nc2cc(C)nc(C)n2)cc1,12%,8%,0%,2%[12.7 µM],25%
N#Cc1c(SCC(=O)Nc2nccs2)sc2c(O)cc(=O)[nH]c12,40µM*,25%,5%,32µM*,u
O=C(NCCc1ccc(OC(F)F)cc1)c1nn(Cc2ccccc2)c(=O)c2ccccc12,x,x,x,x,12%
SMILES,Sfp inh,VDR inh,Glioma ERSR ind,G9a inh,ALOX12 inh
CCCC1=NN2C(=N)/C(=C\c3ccc(SCc4ccco4)o3)C(=O)N=C2S1,56µM*,2%,-3%,8.9µM*,x
CCN1CCN(CCNC(=O)c2ccc(/C=C3/Sc4ccccc4N(Cc4ccccc4C)C3=O)cc2)CC1,40µM*,0%,-9%,u,u
CC(=O)OCC(=O)c1ccc2ccn(C(C)=O)c2c1,20%,7%,-4%,9%[59 µM],-1%
CCC1CCCCN1C(=O)COc1cc(=O)n(C)c2ccccc12 (configuration not stated),17%,2%,3%,-17%,1%
Cc1ccc(CC(=O)C(C#N)C(=O)Nc2ccccc2Cl)cc1 (configuration not stated),x,x,x,x,24%
Cc1nc(-c2ccccn2)nc(SCC(=O)c2ccccc2)c1Cl,4%,-12%,-3%,x,u
CCN(CCCNC(=O)CN1C(=O)COc2ccccc21)c1cccc(C)c1,2%,5%,-3%,22µM*,u
Oc1ccc(Br)cc1/C=N/Nc1nc(N2CCCCC2)nc(N2CCOCC2)n1,6%,17%,-3%,15%,14%
COc1cc2c(cc1OC)C(c1ccccc1)N(C(=O)CCl)CC2 (configuration not stated),2%,-4%,-16%,-7%[59 µM],-10%
CCc1nnc(NS(=O)(=O)c2ccc(NC(=S)NC(=O)c3ccc(OC)c(OC)c3)cc2)s1,-27%,-15%,-4%,u,8.9µM*
Cc1[nH]c2ccccc2c1/C=N/Nc1ccccn1,u,x,x,u,-8%
Cc1cccc(NNC(N)=S)c1C,40µM*,u,-3%,20µM*,u
Nc1nc(-c2ccco2)nn1C(=O)c1cccnc1,-3%,1%,-4%,50µM*,-7%
COc1ccc(CC(=O)Nc2ccc(=O)n3c2[C@@H]2C[C@@H](CN(S(=O)(=O)c4ccc(OC)cc4)C2)C3)cc1,x,x,x,x,64%
OCC1CNCCC12CCN(Cc1ccc3ccccc3c1)CC2 (configuration not stated),x,x,x,x,25%
Cc1ccc(Sc2c(C)nn(C(C)(C)C)c2OC(=O)C(C)(C)C)cc1,x,-15%,-3%,18%[59 µM],-16%
COc1ccc(C(=O)NNC(=S)NC(=O)c2ccco2)cc1,16%,31%,8%,u,0%
Cc1c(CCC(=O)Nc2cccc(F)c2)c(=O)oc2cc(O)ccc12,x,x,x,x,11%
COc1cccc(C(=O)N2CCC3(CC2)NC(=O)N(c2cccc(F)c2)N3)c1,x,x,x,x,2µM*
CCc1ccc(S(=O)(=O)/N=C2\C=C(Nc3cccc(C(=O)O)c3)C(=O)c3ccccc32)cc1,-18%,-7%,-17%,14µM*,-16%
CNC(=O)c1ccc(CN(C(=O)Cc2ccc(C)s2)C2CC2)cc1,x,x,x,x,8%
COC[C@H]1CCCN1C(=O)[C@@H](C)C1CC[C@@]2(C)CC[C@H](NC(=O)c3cncnc3)[C@@H](C)[C@@H]2[C@H]1O (some centres not stated),x,x,x,x,5%
COc1ccc(N2CC3CCC(C2)N3Cc2cccc(-c3cccnc3)c2)cc1,x,x,x,x,9%[6.33 µM]
CCN(CC(=O)Nc1ccccc1C(F)(F)F)C(=O)c1nn(CC(C)C)c(=O)c2ccccc12,x,x,x,x,17%
CCOc1ccc(CN2CCN(C(=O)c3cccc4ccccc34)CC2)cc1,-24%,0%,-3%,14µM*,u
SMILES,Sfp inh,VDR inh,Glioma ERSR ind,G9a inh,ALOX12 inh
C[C@@H]1COc2c(N3CCN(C)CC3)c(F)cc3c(=O)c(C(=O)O)cn1c23,32%,12%,-5%,-7%[12.7 µM],x
O=C(O)c1cc(N/N=C/c2ccc(OCc3ccccc3)cc2)ccc1Cl,-7%,-12%,3%,22µM*,u
COc1ccc(S(=O)(=O)NNc2nc(C)cc(C)n2)cc1[N+](=O)[O-],50µM*,-17%,8%,x,x
Cc1ccc(-c2cc(C(=O)N3CCN(CC(=O)N4CCOCC4)CC3)c3ccccc3n2)cc1,x,x,x,x,28%
COc1ccccc1C1NC(=S)NC2=C1CCc1ccccc12 (configuration not stated),x,x,x,x,28µM*
O=C1/C(=C/c2ccc(O)cc2)SC(=S)N1CC1CCCO1 (configuration not stated),-16%,8%,13%,u,0%
CN(Cc1ccco1)c1ncnc2ccc(-c3ccccc3Cl)cc12,u,50µM*!,0%,-36%[12.7 µM],28µM*!
Cc1ccc(NC(=O)NC(=O)CN2CCN(c3ccc(O)cc3)CC2)c(C)c1,50µM*,-8%,-6%,7.9µM*,u

# Assay outcomes from PubChem.
